The source made the active and inactive calls. Unless noted, no rule for the calls is given here.
Tests used:
[1] = resazurin metabolic signal in HepG2 cells – cell-based, resazurin fluorescence, 24 h, PK04 Diversity Set, profiling panel (AID 1172); settings: HepG2 viability, higher = more signal
[2] = budding yeast growth changes without added modifier – OD600, strain BY4716, 24 h, basal condition, primary screen (AID 1173); settings: S. cerevisiae BY4716 growth, OD600, 24 h; higher = more signal, called active from +8 up or from −8 down
[3] = viability profiling in MM1S myeloma cells – cell-based, resazurin fluorescence, basal, 24 h, PK04 Diversity Set, profiling panel (AID 1174); settings: higher = more signal, called active from +8 up or from −8 down;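 also: MM1S multiple myeloma cell line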
[4] = target: Dihydroorotate dehydrogenase (quinone), mitochondrial (Plasmodium falciparum (isolate 3D7)) (UniProt Q08210); assay: inhibition of P. falciparum DHODH – biochemical, C-terminal His tag, absorbance 600 nm, primary screen (AID 1175); settings: PfDHODH enzyme, DCIP absorbance 600 nm; higher = more signal, called active from +8 up or from −8 down;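 also: recombinant parasite enzyme with a five histidine tag at its C terminus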
Sequence of Dihydroorotate dehydrogenase (quinone), mitochondrial (Plasmodium falciparum (isolate 3D7)) (Q08210 whole entry, looked up): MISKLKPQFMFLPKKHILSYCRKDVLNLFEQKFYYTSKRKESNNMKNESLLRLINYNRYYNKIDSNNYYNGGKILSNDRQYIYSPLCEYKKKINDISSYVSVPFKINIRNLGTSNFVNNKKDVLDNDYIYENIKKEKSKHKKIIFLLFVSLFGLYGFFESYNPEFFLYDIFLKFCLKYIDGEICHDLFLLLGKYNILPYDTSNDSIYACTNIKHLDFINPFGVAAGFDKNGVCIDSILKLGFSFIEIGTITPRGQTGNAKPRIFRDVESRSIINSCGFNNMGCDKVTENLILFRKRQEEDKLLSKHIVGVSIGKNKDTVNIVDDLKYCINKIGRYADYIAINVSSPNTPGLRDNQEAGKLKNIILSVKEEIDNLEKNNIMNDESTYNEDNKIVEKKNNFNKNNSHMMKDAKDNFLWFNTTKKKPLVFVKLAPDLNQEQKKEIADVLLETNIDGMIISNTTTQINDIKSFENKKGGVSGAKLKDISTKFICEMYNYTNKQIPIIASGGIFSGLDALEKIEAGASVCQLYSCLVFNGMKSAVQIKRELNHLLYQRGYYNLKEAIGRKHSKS

[5] = inhibition of PAO1 biofilm formation – strain PAO1, LB-PBS medium, absorbance 600 nm, primary screen (AID 1176); settings: P. aeruginosa PAO1 growth/biofilm, A600, 12 h; higher = more signal
[6] = growth modulation of vineyard yeast isolate – strain RM11-1a, OD600, basal, 24 h, primary screen (AID 1177);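 also: cultures grown under basal conditions with no added stressor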; settings: S. cerevisiae RM11-1a growth, OD600, 24 h; higher = more signal, called active from +8 up or from −8 down
[7] = growth of efflux-deficient E. coli DRC39 – strain DRC39, OD650, 24 h, E. coli filamentation inducers, primary screen (AID 1178);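 also: growth measured as culture turbidity by optical density at 650 nm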; settings: E. coli DRC39 acrAB, higher = more signal, called active from +8 up or from −8 down
[8] = growth of efflux-deficient E. coli DRC39 – strain DRC39, OD650, 48 h, E. coli filamentation inducers, primary screen (AID 1179);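 also: screen aims at cell division blockers that make cells filament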; settings: E. coli DRC39 delta-acrAB growth, higher = more signal, called active from +8 up or from −8 down
[9] = viability profiling in RPMI8226 myeloma cells – cell-based, resazurin fluorescence, basal, 24 h, PK04 Diversity Set, profiling panel (AID 1180); settings: higher = more signal;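 also: RPMI8826 multiple myeloma cell line at 5000 cells per well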
[10] = target: E3 ubiquitin-protein ligase XIAP (Homo sapiens) (UniProt P98170); assay: small molecules binding XIAP protein – biophysical, small-molecule microarray, fluorescence 635 nm, primary screen (AID 1181); settings: higher = more signal;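 also: score merges 667 nm emission and signal to noise over triplicate slides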
Sequence of E3 ubiquitin-protein ligase XIAP (Homo sapiens) (P98170 whole entry, looked up, the tested form may be a part): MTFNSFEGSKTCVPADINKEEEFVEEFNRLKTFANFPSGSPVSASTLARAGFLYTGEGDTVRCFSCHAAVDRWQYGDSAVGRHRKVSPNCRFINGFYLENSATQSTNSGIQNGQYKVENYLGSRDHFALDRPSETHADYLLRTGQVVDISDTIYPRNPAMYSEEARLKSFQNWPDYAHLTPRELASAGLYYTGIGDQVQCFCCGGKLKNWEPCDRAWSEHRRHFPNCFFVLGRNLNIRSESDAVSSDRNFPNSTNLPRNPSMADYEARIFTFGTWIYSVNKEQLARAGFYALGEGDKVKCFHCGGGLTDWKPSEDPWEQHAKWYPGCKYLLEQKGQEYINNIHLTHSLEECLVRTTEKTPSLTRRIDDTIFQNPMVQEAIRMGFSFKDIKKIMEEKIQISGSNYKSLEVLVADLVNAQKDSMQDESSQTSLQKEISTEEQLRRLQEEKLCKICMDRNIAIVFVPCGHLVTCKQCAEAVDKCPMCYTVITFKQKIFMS

[11] = system: XIP peptide (Xip251-270) binding; assay: XIP fragment 251-270 binding compounds – biochemical, small-molecule microarray, fluorescence 635/667 nm, 0.1 µg/mL protein, primary screen (AID 1182); settings: fluorescent protein binding, 635 nm, higher = more signal, called active from +8 up or from −8 down
XIP peptide (Xip251-270) = assay: compounds binding XIP fragment 251-270 – biochemical, small-molecule microarray, fluorescence 635/667 nm, 0.5 µg/mL protein, primary screen (AID 1183); settings: fluorescence 635 nm, higher = more signal
[12] = blood-stage malaria parasite viability loss – strain 3D7, DAPI fluorescence, 100 nL, primary screen (AID 1184);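 also: parasites grown inside human red blood cells in medium with human serum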; settings: P. falciparum 3D7 growth, 3 d, higher = more signal
[13] = target: Homeobox protein Hox-A13 (Mus musculus) (UniProt Q62424); assay: disruptors of Hoxa13 oligonucleotide interaction – biochemical, fluorescence polarization, labeled oligonucleotide, primary screen (AID 1185); settings: Hoxa13:DNA binding, 15 min, higher = more signal, called active from +8 up or from −8 down
Sequence of Homeobox protein Hox-A13 (Mus musculus) (Q62424 whole entry, looked up): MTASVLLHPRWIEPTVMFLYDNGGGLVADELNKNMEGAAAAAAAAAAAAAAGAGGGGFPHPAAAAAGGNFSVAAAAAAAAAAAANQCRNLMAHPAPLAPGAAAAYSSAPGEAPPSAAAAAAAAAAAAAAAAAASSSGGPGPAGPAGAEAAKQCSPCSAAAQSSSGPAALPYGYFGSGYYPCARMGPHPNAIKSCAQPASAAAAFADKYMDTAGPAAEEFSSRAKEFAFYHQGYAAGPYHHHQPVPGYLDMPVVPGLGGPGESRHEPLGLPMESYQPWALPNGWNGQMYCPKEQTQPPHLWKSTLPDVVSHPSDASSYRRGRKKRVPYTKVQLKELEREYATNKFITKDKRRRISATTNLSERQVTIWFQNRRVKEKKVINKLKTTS

[14] = blockers of DNA damage checkpoint Chk1 activation – imaging, HeLa, hydroxyurea, phospho-Chk1 antibody, percent positive cells, primary screen (AID 1186); settings: hydroxyurea-induced phospho-Chk1 immunofluorescence imaging, higher = more signal
[15] = blockers of DNA damage checkpoint Chk1 activation – imaging, HeLa, hydroxyurea, phospho-Chk1 nuclear intensity, primary screen (AID 1187); settings: hydroxyurea-induced phospho-Chk1 immunofluorescence imaging, higher = more signal

With `CC1CC/C=C\[C@H]2OC34C=CCN(C(C)(C)C)C(=O)[C@H]3N(CCCCCCO)C(=O)[C@@H]4C2C(=O)O1` (some centres undefined) the z-score [1] was -0.0231, the z-score [2] was -0.51 (inactive) and the z-score [3] was -1.72 (inactive). The composite z-score [4] was -1.07 (inactive), the z-score [5] was -0.401 (inactive) and the z-score [6] was 0.0296 (inactive). For the same molecule, the z-score [7] was 0.504 (inactive), the z-score [8] was 0.749 (inactive) and the z-score [9] was -1.14. The composite z-score [10] was 0.191, the composite z-score [11] was 1.87 (inactive) and the composite z-score (XIP peptide (Xip251-270)) was -0.512. The z-score [12] was 0.621, the z-score [13] was -4.21 (inactive) and the z-score [14] was -0.82 (inactive). For the same molecule, the z-score [15] was 0.193 (inactive).

In the case of `COCCOC(=O)N1C(=O)[C@@]2(c3cc(C#CCNC(N)=O)ccc31)[C@H](C(=O)NC[C@H](O)c1ccccc1)[C@H]1C(=O)O[C@H](c3ccccc3)[C@H](c3ccccc3)N1[C@@H]2c1ccccc1OCCO`, the z-score [1] was -0.577, the z-score [2] was 1.39 (inactive) and the z-score [3] was 0.796 (inactive). The composite z-score [4] was 0.272 (inactive), the z-score [5] was 2.62 (inactive) and the z-score [6] was 1.97 (inactive). The z-score [7] was 1.01 (inactive), the z-score [8] was 1.1 (inactive) and the z-score [9] was 0.952. The composite z-score [10] was 0.108, the composite z-score [11] was 0.0808 (inactive) and the composite z-score (XIP peptide (Xip251-270)) was 0.689. The z-score [12] was -0.411, the z-score [13] was -1.65 (inactive) and the z-score [14] was 0.0441 (inactive). The z-score [15] was 0.0861 (inactive).

In the case of `CCCCC(O)C1C=CC2C(=O)N(c3ccccc3)C(=O)C2N1Nc1ccccc1F` (centres undefined), the z-score [1] was -0.8, the z-score [2] was -0.42 (inactive) and the z-score [3] was -0.459 (inactive). The composite z-score [4] was -0.365 (inactive), the z-score [5] was 1.14 (inactive) and the z-score [6] was -0.182 (inactive). The z-score [7] was -0.221 (inactive), the z-score [8] was 0.128 (inactive) and the z-score [9] was -0.786. The composite z-score [10] was 0.691, the composite z-score [11] was 0.335 (inactive) and the composite z-score (XIP peptide (Xip251-270)) was 0.744. For the same molecule, the z-score [12] was 1.01, the z-score [13] was -3.4 (inactive) and the z-score [14] was 0.772 (inactive). For the same molecule, the z-score [15] was -0.0522 (inactive).

With `COc1ccc(C(=O)Nc2ccc(CN3C(=O)[C@@]4(O[C@@H](CCn5cc([C@H](O)c6ccccc6)nn5)[C@H]([Si](C)(C)c5ccc(OC)cc5)[C@H]4C)c4ccccc43)cc2)cc1` the z-score [1] was -1.44, the z-score [2] was -0.91 (inactive) and the z-score [3] was -3.18 (inactive). For the same molecule, the composite z-score [4] was -0.441 (inactive), the z-score [5] was 1.04 (inactive) and the z-score [6] was 1.57 (inactive). The z-score [7] was 0.245 (inactive), the z-score [8] was 0.195 (inactive) and the z-score [9] was -3.11. The composite z-score [10] was -0.16, the composite z-score [11] was 0.0679 (inactive) and the composite z-score (XIP peptide (Xip251-270)) was 0.216. The z-score [12] was -2.3, the z-score [13] was 0.568 (inactive) and the z-score [14] was -0.0665 (inactive). The z-score [15] was -0.348 (inactive).

With `C=CCOC(=O)[C@H]1[C@@H]2C(=O)O[C@@H](c3ccccc3)[C@@H](c3ccccc3)N2[C@@H](c2ccc(OCCOC(=O)[C@H]3C[C@H]4C(=O)N5CCC[C@H]5C(=O)N4[C@H]3c3ccc(O)cc3)cc2)[C@]12C(=O)Nc1ccc(I)cc12` the z-score [1] was -0.495, the z-score [2] was -1.03 (inactive) and the z-score [3] was -0.941 (inactive). For the same molecule, the composite z-score [4] was -1.73 (inactive), the z-score [5] was 2.43 (inactive) and the z-score [6] was -0.632 (inactive). For the same molecule, the z-score [7] was -0.651 (inactive), the z-score [8] was -1.05 (inactive) and the z-score [9] was -0.215. The composite z-score [10] was 2.8, the composite z-score [11] was 2.85 (inactive) and the composite z-score (XIP peptide (Xip251-270)) was 0.84. The z-score [12] was -1.28, the z-score [13] was 0.622 (inactive) and the z-score [14] was -0.187 (inactive). The z-score [15] was 0.366 (inactive).

With `C[N+](C)(C)CCCCNC(=O)[C@H]1C[C@H]2C(=O)N[C@@H](Cc3ccccc3)C(=O)N2[C@H]1c1ccc(O)cc1` the z-score [1] was -1.87, the z-score [2] was 0.606 (inactive) and the z-score [3] was -0.0345 (inactive). For the same molecule, the composite z-score [4] was -30.9 (active), the z-score [5] was 0.516 (inactive) and the z-score [6] was 0.644 (inactive). For the same molecule, the z-score [7] was 0.783 (inactive), the z-score [8] was 1.17 (inactive) and the z-score [9] was -0.9. For the same molecule, the composite z-score [10] was -0.355, the composite z-score [11] was 1.17 (inactive) and the composite z-score (XIP peptide (Xip251-270)) was -0.229. The z-score [12] was 0.498, the z-score [13] was -1.49 (inactive) and the z-score [14] was 0.671 (inactive). For the same molecule, the z-score [15] was 0.345 (inactive).

In the case of `CCCCCN1CC=CC23O[C@@H]4/C=C\CCCOC(=O)C4[C@H]2C(=O)N(C(CO)C(C)C)[C@@H]3C1=O` (some centres undefined), the z-score [1] was 1.05, the z-score [2] was 0.367 (inactive) and the z-score [3] was 0.641 (inactive). For the same molecule, the composite z-score [4] was -2.08 (inactive), the z-score [5] was -0.124 (inactive) and the z-score [6] was 0.226 (inactive). For the same molecule, the z-score [7] was 0.299 (inactive), the z-score [8] was 0.0539 (inactive) and the z-score [9] was 0.574. For the same molecule, the composite z-score [10] was 0.177, the composite z-score [11] was -0.0186 (inactive) and the composite z-score (XIP peptide (Xip251-270)) was 0.0798. The z-score [12] was 0.609, the z-score [13] was -4.65 (inactive) and the z-score [14] was -0.609 (inactive). The z-score [15] was -0.33 (inactive).

With `C=CCOC(=O)[C@H]1[C@@H]2C(=O)O[C@@H](c3ccccc3)[C@@H](c3ccccc3)N2[C@@H](c2ccc(OCCOC(=O)[C@@H]3C[C@@H]4C(=O)N[C@@H](CCCCN(C)C)C(=O)N4[C@@H]3c3ccc(O)cc3)cc2)[C@]12C(=O)Nc1ccc(I)cc12` the z-score [1] was -0.513, the z-score [2] was -1.17 (inactive) and the z-score [3] was -1.06 (inactive). The composite z-score [4] was -1.71 (inactive), the z-score [5] was 1.26 (inactive) and the z-score [6] was 1.65 (inactive). The z-score [7] was -0.619 (inactive), the z-score [8] was 0.767 (inactive) and the z-score [9] was -1.18. For the same molecule, the composite z-score [10] was -0.0749, the composite z-score [11] was 1.74 (inactive) and the composite z-score (XIP peptide (Xip251-270)) was 0.805. For the same molecule, the z-score [12] was -0.174, the z-score [13] was 6.34 (inactive) and the z-score [14] was 0.936 (inactive). For the same molecule, the z-score [15] was 0.679 (inactive).

For `COCCOC(=O)N1C(=O)[C@@]2(c3cc(C#Cc4ccc(OC)cc4)ccc31)[C@H](c1ccc(O)cc1)N1[C@H](c3ccccc3)[C@H](c3ccccc3)OC(=O)[C@H]1[C@@H]2C(=O)NC[C@H](O)c1ccccc1`, the z-score [1] was -0.372, the z-score [2] was 0.895 (inactive) and the z-score [3] was -0.5 (inactive). The composite z-score [4] was 1.49 (inactive), the z-score [5] was 0.429 (inactive) and the z-score [6] was 0.95 (inactive). The z-score [7] was 0.351 (inactive), the z-score [8] was -0.206 (inactive) and the z-score [9] was -0.573. The composite z-score [10] was -0.296, the composite z-score [11] was 0.27 (inactive) and the composite z-score (XIP peptide (Xip251-270)) was 0.77. The z-score [12] was -1.66, the z-score [13] was -0.934 (inactive) and the z-score [14] was -0.192 (inactive). The z-score [15] was 0.249 (inactive).

From PubChem BioAssay
